Eight molecules from PubChem BioAssay (NCI) can be followed below.

This is part of a sample that, as a whole, favours compounds with a hit. Of some 83,000 tested, about 20% had one in any assay.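 Assay: single dose, 48 h. Readout: percent growth (0 = no net growth; negative = cell death). Active: <10.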 Unmarked numbers belong to inactive results. Activity calls are given as the source filed them.

Holding throughout (assay): NCI-60 one-dose screen, 48 h (100 = growth as untreated, 0 = no growth, -100 = all killed)
Common to all, as to conditions: 10 µM unless noted

Assay [1] relates to NCI-H23 lung.
In assay [2] the test system is NCI-H226 lung.
Assay [3] has as its system NCI-H322M lung.
Assay [4] concerns HOP-62 NSCLC.
The subject of assay [5] is NCI-H460 lung.
The subject of assay [6] is HOP-92 NSCLC.
Assay [7] has as its system NCI-H522 lung.
For assay [8], the system named is A549/ATCC NSCLC.
The test system of assay [9] is 786-0 renal.
The subject of assay [10] is COLO 205 colon.
In assay [11] the test system is DU-145 prostate.
The subject of assay [12] is K-562 leukemia.
Assay [13] has as its system MALME-3M melanoma.
In assay [14] the test system is RXF 393 renal.
The subject of assay [15] is SF-268 CNS.
Assay [16] relates to SF-295 CNS.
In assay [17] the test system is SF-539 CNS.
For assay [18], the system named is UACC-257 melanoma.
In assay [19] the test system is M14 melanoma.
For assay [20], the system named is MDA-MB-231 breast.

`CCOC(=O)c1c(C)n(Cc2ccccc2)c2cc(CN(C)C)c(O)cc12`: the growth in assay [1] was 57.2%; in assay [2] it was 91.3%; in assay [3] it was 41.8%; in [4], 47.9%; in assay [5] it was 53.4%; in assay [6], 8.81% (active). Also, the growth in [7] is 77.9%; in assay [8], 79.5%; in assay [9], 57.8%; in [10], 58%; in assay [11], 79.9%; in assay [12] it was 29.3%. For the same molecule, the growth is 103% in [13]; 66.9% in assay [14]; 82.9% in [15]; 43.6% in assay [16]; 57.8% in assay [17]; 81.8% in [18]. Besides, in assay [19], the growth was 81.3%.

Take `C[C@]12CCc3nc(Nc4ccccc4F)sc3C1=CC[C@@H]1[C@@H]2CC[C@]2(C)C(=O)CC[C@@H]12`: the growth in assay [1] is 77.7%; in [2], 85.9%; in [3], 86.5%; in assay [4], 87.2%; in assay [5], 60.3%; in assay [6], 116%. Further, the growth in assay [7] is 79.1%; in assay [8], 76.7%; in assay [9] it was 38.5%; in assay [10], 75.7%; in assay [11], 28.4%; in assay [12], 21.7%. For the same molecule, the growth in assay [13] was 75.7%; in [20], 92.5%; in assay [15], 78.8%; in assay [16], 51%; in assay [17], 41.4%; in [18], 90.7%. In addition, in assay [19], the growth is 75.1%.

For `c1ccc(Nc2nc(-c3ccccc3)c[se]2)cc1`, the growth in assay [1] is 87.2%; in [2], 81.4%; in [3], 69.8%; in [4], 69.8%; in assay [5], 100%; in assay [6], 59.8%. Also, the growth in assay [7] is 68.6%; in assay [8], 87.5%; in assay [9], 93%; in assay [10], 104%; in assay [11], 98.4%; in [12], 80.1%. In addition, the growth in assay [13] was 78.6%; in [20] it was 64.3%; in [15], 95.7%; in assay [16] it was 93%; in assay [17], 93.7%; in assay [18], 98.6%. The growth in assay [19] is 87.3%.

On to `Cc1ccc(Nc2nc3c(s2)C2=CC[C@@H]4[C@H](CC[C@]5(C)C(=O)CC[C@@H]45)[C@@]2(C)CC3)cc1`, for which the growth in assay [1] was 58.4%; in assay [2], 69.5%; in [3] it was 61.8%; in assay [4], 43.4%; in [5] it was 38.9%; in [6] it was 78.6%. Moreover, the growth was 56.3% in assay [7]; 55.8% in assay [8]; 9.1% (active) in assay [9]; 63.5% in assay [10]; 46.5% in assay [11]; 19.8% in assay [12]. For the same molecule, the growth in assay [13] is 70%; in assay [20], 52.8%; in [15] it was 56.3%; in [16] it was 5.48% (active); in assay [17], 3.73% (active); in assay [18] it was 80.3%. In [19], the growth was 62.2%.

Regarding `C=C1[C@@H](C)[C@H]2[C@H](Cc3ccccc3)NC(=O)[C@]23[C@@H](O)/C=C/[C@@](C)(O)C(=O)[C@@H](C)C/C=C/[C@H]3[C@@H]1O`, the growth in [1] was 68.2%; in assay [2], 50.4%; in [3], 92.2%; in assay [4], 5.91% (active); in [5], 69.3%; in assay [6] it was -9.38% (active). Besides, the growth was 28% in assay [7]; 37.7% in assay [8]; 20.1% in [9]; -17.8% (active) in [10]; 82.9% in assay [11]; 52% in [12]. The growth in assay [13] is 62.5%; in assay [20], 32.9%; in assay [15], 24.5%; in assay [16], 39.2%; in assay [17] it was 21.9%; in [19], 68.8%.

With `ClCCN(CCCl)c1nc(Cl)c(C2CC(c3ccccc3)=NN2c2cc(Cl)cc(Cl)c2)s1` (stereo not given), the growth in [1] was 99.7%; in assay [2], 99.6%; in assay [3], 97.8%; in [4], 111%; in assay [5] it was 99.3%; in assay [6], 113%. The growth was 97.6% in [7]; 94.7% in assay [8]; 100% in assay [9]; 121% in assay [10]; 107% in assay [11]; 99.1% in assay [12]. In addition, the growth is 103% in assay [13]; 98.7% in [20]; 96.7% in [15]; 107% in assay [16]; 101% in [17]; 95.9% in assay [18]. Also, in assay [19], the growth is 108%.

On to `COC(=O)[C@@H](C)C[C@H](Cc1ccc(F)cc1)NC(=O)c1csc([C@@H](C[C@H](C(C)C)N(C)C(=O)[C@@H](NC(=O)[C@H]2CCCCN2C)C(C)C)OC(C)=O)n1`, for which the growth in assay [1] is 35.2%; in [2], 27.3%; in [3], 38%; in assay [4], 6.77% (active); in assay [5], 6.06% (active); in [6], 26.7%. The growth in [7] was -13.9% (active); in [8], 16.6%; in assay [9] it was 13.2%; in assay [10] it was -68.8% (active); in assay [11], 13.5%; in [12], 8.92% (active). For the same molecule, the growth in [13] is 47%; in assay [20] it was 4.87% (active); in [15] it was 27%; in assay [16], 8.69% (active); in assay [17], -6.38% (active); in assay [19], -5.96% (active).

On to `COc1ccc(N(CC(=O)NCCC[Te]c2ccccc2)C(=O)CCSC2=C(C)C(=O)c3ccccc3C2=O)cc1`, for which the growth in assay [1] is -49.3% (active); in assay [2], -54.8% (active); in assay [3], 2.85% (active); in assay [4] it was -46.4% (active); in assay [5] it was -73.5% (active); in assay [6], -49.8% (active). The growth in [7] was -41.2% (active); in assay [8], -52.4% (active); in assay [9] it was -22.1% (active); in assay [10], -97.9% (active); in assay [11], -10.1% (active); in assay [13] it was -11.7% (active). For the same molecule, the growth was -61.6% (active) in assay [20]; -26.5% (active) in assay [14]; 3.17% (active) in assay [15]; -50.1% (active) in assay [16]; -62.6% (active) in assay [17]; 0.434% (active) in assay [18]. Further, the growth in assay [19] is -38.3% (active).
